Results on 5 compounds are retold here after PubChem BioAssay.

The nature of assay [1]: small molecules captured by biotinylated probe aFSTL3 – biochemical, small-molecule microarray, fluorescence 635/667, stem cell growth factor project, primary screen (AID 1064).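 Note: measures binding of the biotinylated anti-FSTL3 antibody to printed compounds.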 As to conditions: higher = more signal.
Assay [2] can be described thus: binders from COS7 lysate, DM2A8 probe, primary screen, torsin A project, cell lysate, small-molecule microarray, fluorescence 635/667 (AID 1065). As to conditions: higher = more signal, COS7 lysate expressing mutant human TOR1A.
Assay [3] in a line: small molecules captured by biotinylated probe aFGF2 – biochemical, small-molecule microarray, fluorescence 635/667, stem cell growth factor project, primary screen (AID 1067).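 Note: measures binding of biotinylated aFGF2 protein to printed compounds on slides; z-score merges feature fluorescence and signal-to-noise across triplicate slides.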 As to conditions: higher = more signal.
Assay [4] is described as follows: small molecules captured by biotinylated probe aFGF10 – biochemical, small-molecule microarray, fluorescence 635/667, stem cell growth factor project, primary screen (AID 1071).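 Note: score merges 667 nm spot intensity and signal to noise from triplicate slides.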 As to conditions: higher = more signal.
Assay [5] concerns the target Neurogenic locus notch homolog protein 2 (Homo sapiens) (UniProt Q04721). The assay is described as follows: small molecules binding Notch2 protein – biochemical, small-molecule microarray, 635 nm fluorescence, stem cell growth factors, primary screen (AID 1073). As to conditions: higher = more signal.
The target in assay [6] is Pro-neuregulin-1, membrane-bound isoform (Homo sapiens) (UniProt Q02297). The assay is described as follows: small molecules binding neuregulin-1 protein – biochemical, small-molecule microarray, fluorescence 635/667, psychiatric disease protein project, primary screen (AID 1075).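 Note: score combines 667 nm spot fluorescence with signal to noise.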 As to conditions: NRG1 binding, 635 nm fluorescence, higher = more signal.
Chain of Pro-neuregulin-1, membrane-bound isoform (Homo sapiens) (Q02297 whole entry, looked up, the tested form may be a part, canonical isoform): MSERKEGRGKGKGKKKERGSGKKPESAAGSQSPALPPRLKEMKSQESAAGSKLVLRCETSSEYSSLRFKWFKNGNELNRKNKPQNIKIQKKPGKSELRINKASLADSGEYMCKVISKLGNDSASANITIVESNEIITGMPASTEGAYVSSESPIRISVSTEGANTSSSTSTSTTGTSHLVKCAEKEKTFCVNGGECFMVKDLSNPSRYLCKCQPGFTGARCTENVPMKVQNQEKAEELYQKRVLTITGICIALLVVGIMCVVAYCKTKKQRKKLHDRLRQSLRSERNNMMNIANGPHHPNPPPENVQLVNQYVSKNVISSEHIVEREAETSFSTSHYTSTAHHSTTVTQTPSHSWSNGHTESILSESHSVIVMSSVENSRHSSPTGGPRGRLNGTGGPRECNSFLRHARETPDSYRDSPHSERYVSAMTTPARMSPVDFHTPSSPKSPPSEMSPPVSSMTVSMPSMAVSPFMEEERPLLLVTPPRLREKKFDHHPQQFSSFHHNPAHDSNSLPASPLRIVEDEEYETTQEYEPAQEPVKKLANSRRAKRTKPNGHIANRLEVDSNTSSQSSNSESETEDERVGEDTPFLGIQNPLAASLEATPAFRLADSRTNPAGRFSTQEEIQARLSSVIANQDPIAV
In assay [7] the test system is Neuregulin-1 EGF-like domain. Briefly: small molecules binding NRG1 EGF domain – biochemical, small-molecule microarray, 635 nm fluorescence, primary screen (AID 1081).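 Note: binding of the protein to compounds printed on small-molecule microarray slides.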 As to conditions: higher = more signal.
The nature of assay [8]: FRG1 expression reporter modulators in myotubes – cell-based, C2C12 myotubes, firefly/Renilla luciferase, luminescence, FRG1 inhibition for FSHD, primary screen (AID 1084). As to conditions: FRG1 promoter luciferase, higher = more signal, called active from +8 up or from −8 down.
A short description of assay [9]: small molecules captured by biotinylated probe aFST – biochemical, small-molecule microarray, fluorescence 635/667, stem cell growth factor project, primary screen (AID 1086).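 Note: score merges 667 nm fluorescence with signal-to-noise of each printed compound spot.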 As to conditions: higher = more signal.
Assay [10] is described as follows: binders of probe aHhip on microarray, primary screen, stem cell growth factor project, biochemical, small-molecule microarray, fluorescence 635/667 (AID 1087).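 Note: score merges spot fluorescence at 667nm with spot signal to noise ratio.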 As to conditions: higher = more signal.
For assay [11], the system named is PRMT1 (protein arginine N-methyltransferase 1). The assay is described as follows: small molecules binding arginine methyltransferase PRMT1 – biochemical, small-molecule microarray, 635 nm fluorescence, primary screen (AID 1088).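 Note: binding of Prmt1 protein to compounds spotted on small-molecule microarray slides.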 As to conditions: higher = more signal.
The nature of assay [12]: growth effects on S. cerevisiae YJM789 – YJM789 clinical isolate, OD600, 24 h, basal, primary screen (AID 1089).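 Note: growth of clinical yeast isolate S. cerevisiae YJM 789 seeded 1000 cells per well; test concentration not given here.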 As to conditions: higher = more signal, called active from +8 up or from −8 down.
Assay [13] in a line: S. pombe growth modifiers, basal conditions – strain 972, OD600, 24 h, no modulator, primary screen (AID 1090).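 Note: basal condition with compound alone and no growth modifier present; test concentration not given here.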 As to conditions: S. pombe 972 growth, higher = more signal, called active from +8 up or from −8 down.
The nature of assay [14]: budding yeast growth modifiers under rapamycin – strain BY4716, OD600, 96 h, primary screen (AID 1091). Note: test concentration not given here. As to conditions: S. cerevisiae BY4716 + rapamycin, higher = more signal, called active from +8 up or from −8 down.
Assay [15] has as its target Torsin-1A-interacting protein 2 (Homo sapiens) (UniProt Q8NFQ8). Briefly: small molecules binding lysate-expressed LULL1 – cell lysate, human LULL1 lysate, 635/667 nm fluorescence, primary screen (AID 1092).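 Note: probe is lysate of COS7 cells overexpressing human LULL1; score merges per-feature 667 nm fluorescence with signal-to-noise.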 As to conditions: small-molecule microarray, hLULL1 lysate binding, 635 nm fluorescence; higher = more signal.
The nature of assay [16]: optical density change of DRC41 E. coli – strain DRC41, OD650, 24 h, E. coli filamentation project, primary screen (AID 1093).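 Note: MC1000 strain lacking acrAB efflux and sulA so SOS filamentation is blocked; test concentration not given here.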 As to conditions: E. coli DRC41 growth, higher = more signal, called active from +8 up or from −8 down.
The nature of assay [17]: probe aLefty2 binding to arrayed compounds – biochemical, biotinylated probe, 635/667 nm fluorescence, primary screen (AID 1094).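 Note: score merges spot fluorescence near 667 nm with spot signal-to-noise ratio.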 As to conditions: small-molecule microarray, higher = more signal.
In assay [18] the test system is Noggin (protein binding on small-molecule microarray). The assay is described as follows: small molecules binding Noggin protein – biochemical, 635/667 nm fluorescence, primary screen (AID 1095).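 Note: score merges 667 nm feature fluorescence with signal to noise over triplicate slides.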 As to conditions: 635 nm fluorescence, higher = more signal.
Assay [19] concerns the target Neurogenic locus notch homolog protein 3 (Homo sapiens) (UniProt Q9UM47). The assay is described as follows: small molecules binding NOTCH3 protein – biochemical, 635/667 nm fluorescence, primary screen (AID 1096). As to conditions: small-molecule microarray, 635 nm fluorescence, higher = more signal.
Assay [20] is described as follows: probe aEGFR binding to arrayed compounds – biochemical, biotinylated probe, 635/667 nm fluorescence, primary screen (AID 1097).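 Note: probe is a biotinylated anti-EGFR antibody binding compounds printed on slides; score combines fluorescence near 667 nm and signal to noise of each spot.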 As to conditions: small-molecule microarray, higher = more signal.

The source made the active and inactive calls.

Chain of Neurogenic locus notch homolog protein 3 (Homo sapiens) (Q9UM47 whole entry, looked up): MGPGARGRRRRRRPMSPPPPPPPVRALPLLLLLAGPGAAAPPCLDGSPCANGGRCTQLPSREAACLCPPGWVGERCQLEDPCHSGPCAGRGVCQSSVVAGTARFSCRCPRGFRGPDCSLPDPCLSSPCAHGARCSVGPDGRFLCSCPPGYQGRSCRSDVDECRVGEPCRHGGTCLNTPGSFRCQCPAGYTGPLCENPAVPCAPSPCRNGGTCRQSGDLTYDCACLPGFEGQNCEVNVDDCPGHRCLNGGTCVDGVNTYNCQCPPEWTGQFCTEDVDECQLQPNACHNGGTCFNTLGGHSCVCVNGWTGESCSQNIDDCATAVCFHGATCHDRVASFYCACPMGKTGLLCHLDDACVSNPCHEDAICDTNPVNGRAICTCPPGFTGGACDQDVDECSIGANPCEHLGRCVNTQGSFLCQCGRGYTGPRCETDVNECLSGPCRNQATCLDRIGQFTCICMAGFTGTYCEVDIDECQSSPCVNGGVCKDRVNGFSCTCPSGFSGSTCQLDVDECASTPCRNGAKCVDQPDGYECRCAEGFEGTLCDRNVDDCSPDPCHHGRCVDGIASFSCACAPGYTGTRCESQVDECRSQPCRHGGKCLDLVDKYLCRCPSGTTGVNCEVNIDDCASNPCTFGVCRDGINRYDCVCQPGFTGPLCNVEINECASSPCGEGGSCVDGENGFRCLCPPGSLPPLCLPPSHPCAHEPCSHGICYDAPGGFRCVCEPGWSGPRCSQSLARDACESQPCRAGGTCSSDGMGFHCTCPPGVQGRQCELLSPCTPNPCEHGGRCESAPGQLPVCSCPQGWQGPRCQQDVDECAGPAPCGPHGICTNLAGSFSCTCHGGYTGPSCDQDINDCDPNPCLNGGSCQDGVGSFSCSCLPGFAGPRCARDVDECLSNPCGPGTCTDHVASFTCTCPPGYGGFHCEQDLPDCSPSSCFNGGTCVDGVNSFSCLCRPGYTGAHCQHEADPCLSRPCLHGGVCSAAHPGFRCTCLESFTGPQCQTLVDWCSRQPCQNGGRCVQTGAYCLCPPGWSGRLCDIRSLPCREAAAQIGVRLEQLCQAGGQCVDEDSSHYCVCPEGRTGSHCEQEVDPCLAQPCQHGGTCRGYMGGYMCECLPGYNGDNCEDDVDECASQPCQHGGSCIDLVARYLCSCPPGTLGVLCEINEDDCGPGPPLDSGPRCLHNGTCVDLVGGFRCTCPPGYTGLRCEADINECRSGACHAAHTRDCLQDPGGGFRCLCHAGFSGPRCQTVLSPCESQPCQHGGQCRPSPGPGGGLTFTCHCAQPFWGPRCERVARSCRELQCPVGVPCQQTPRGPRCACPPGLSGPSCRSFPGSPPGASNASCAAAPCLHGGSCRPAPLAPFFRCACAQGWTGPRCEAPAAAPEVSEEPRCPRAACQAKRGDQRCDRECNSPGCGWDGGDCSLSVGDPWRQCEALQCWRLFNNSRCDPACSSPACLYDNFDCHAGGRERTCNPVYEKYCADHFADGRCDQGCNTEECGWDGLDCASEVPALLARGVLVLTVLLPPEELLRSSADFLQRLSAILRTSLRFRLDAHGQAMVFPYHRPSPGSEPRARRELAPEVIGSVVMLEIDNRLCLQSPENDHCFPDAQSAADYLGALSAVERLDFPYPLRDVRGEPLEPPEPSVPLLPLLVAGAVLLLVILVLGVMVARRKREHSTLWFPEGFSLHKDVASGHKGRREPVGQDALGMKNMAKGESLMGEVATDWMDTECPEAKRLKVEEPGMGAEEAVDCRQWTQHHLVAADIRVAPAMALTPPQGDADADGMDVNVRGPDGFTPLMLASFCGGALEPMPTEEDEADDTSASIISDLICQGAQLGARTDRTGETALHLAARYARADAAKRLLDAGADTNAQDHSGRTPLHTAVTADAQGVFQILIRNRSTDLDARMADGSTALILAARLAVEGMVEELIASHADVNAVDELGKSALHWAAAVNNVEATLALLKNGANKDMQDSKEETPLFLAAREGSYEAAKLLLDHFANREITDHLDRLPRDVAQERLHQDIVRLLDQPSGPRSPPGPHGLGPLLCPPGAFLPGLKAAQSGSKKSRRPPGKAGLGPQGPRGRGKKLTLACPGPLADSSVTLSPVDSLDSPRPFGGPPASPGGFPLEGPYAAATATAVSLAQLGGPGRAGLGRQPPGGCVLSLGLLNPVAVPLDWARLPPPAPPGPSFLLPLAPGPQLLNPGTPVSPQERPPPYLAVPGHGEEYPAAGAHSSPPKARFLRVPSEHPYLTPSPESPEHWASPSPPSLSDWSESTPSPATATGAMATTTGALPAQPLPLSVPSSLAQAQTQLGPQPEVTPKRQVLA
Chain of Torsin-1A-interacting protein 2 (Homo sapiens) (Q8NFQ8 whole entry, looked up): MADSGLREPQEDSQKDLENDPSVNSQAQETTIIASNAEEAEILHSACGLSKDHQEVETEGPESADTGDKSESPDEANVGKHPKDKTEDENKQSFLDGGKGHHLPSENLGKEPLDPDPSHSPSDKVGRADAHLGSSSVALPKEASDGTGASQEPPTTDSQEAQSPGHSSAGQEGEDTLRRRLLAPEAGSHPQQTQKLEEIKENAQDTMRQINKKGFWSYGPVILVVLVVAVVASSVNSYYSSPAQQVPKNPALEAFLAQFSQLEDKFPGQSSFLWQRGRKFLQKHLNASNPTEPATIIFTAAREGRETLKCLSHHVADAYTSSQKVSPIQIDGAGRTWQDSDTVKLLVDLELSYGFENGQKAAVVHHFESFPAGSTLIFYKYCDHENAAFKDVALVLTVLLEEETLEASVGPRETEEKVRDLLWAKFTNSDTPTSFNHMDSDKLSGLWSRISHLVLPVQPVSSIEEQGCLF

As for `O=C1NCC(=O)N2[C@@H]1C[C@@H](C(=O)O)[C@H]2c1ccc(O)cc1`, the composite z-score was 0.257 in assay [1]; 0.433 in [2]; 0.0121 in assay [3]; 0.593 in [4]; -0.218 in assay [5]; 1.81 in assay [6]. Moreover, the composite z-score in assay [7] is 1.39; in assay [9], 0.0816; in [10], -0.0618; in assay [11], 1.56; in assay [15], 2.6; in assay [17] it was 0.0875. For the same compound, the figures for the composite z-score in assay [18], in assay [19] and in assay [20] were 1.44, 1.08 and -0.326, respectively. The z-score in assay [8] is 4.94 (inactive); in assay [12], 0.442 (inactive); in assay [13], -0.498 (inactive); in assay [14], 0.318 (inactive); in assay [16], 0.984 (inactive).
Turning to `C=CC[C@@]1(C(=O)O)N=C(c2ccc(OCCCO)cc2)O[C@@H]1c1ccccc1`, the composite z-score in assay [1] turned out to be 0.522; in assay [2], 3.13; in assay [3] it was 0.206; in assay [4], 0.553; in [5], 0.63; in assay [6], 2.08. Further, the composite z-score in [7] was 1.34; in assay [9], -0.55; in [10] it was 0.212; in [11], 1.11; in assay [15], 3.22; in assay [17] it was -0.166. For the same compound, the composite z-score in assay [18] was -0.0356; in [19], -0.645; in assay [20], -0.315. Besides, the z-score in [8] was 0.19 (inactive); in [12] it was 0.639 (inactive); in [13], -2.39 (inactive); in assay [14], -0.203 (inactive); in assay [16], 0.572 (inactive).
For the compound `O=C(O)[C@]1(Cc2ccccc2)N=C(c2ccc(OCCCO)cc2)O[C@@H]1c1ccccc1`, the composite z-score in [1] was 0.428; in assay [2] it was -1.31; in [3] it was -0.135; in assay [4], -0.321; in assay [5], 0.0148; in assay [6], 1.45. Also, the composite z-score in assay [7] was 0.847; in assay [9], 0.378; in assay [10], -0.164; in assay [11], -1.27; in [15], 1.55; in assay [17], -0.143. In addition, the composite z-score in assay [18] was -0.849; in assay [19], -0.786; in assay [20], -0.208. Also, the z-score in assay [8] is -0.737 (inactive); in assay [12], 0.624 (inactive); in assay [13], -0.695 (inactive); in assay [14], 0.286 (inactive); in assay [16], 0.377 (inactive).
With `CC(C)CN1C(=O)[C@@]2(Cc3ccccc31)c1ccccc1C(=O)N(Cc1ccccc1C(F)(F)F)[C@H]2c1ccc(CO)cc1`, the composite z-score in [1] is 0.0106; in assay [2] it was -0.0077; in assay [3], -0.167; in [4] it was 0.2; in assay [5], -0.202; in assay [6] it was -0.84. For the same compound, the composite z-score was -1.12 in assay [7]; 0.0594 in assay [9]; -0.374 in [10]; -1.7 in assay [11]; -1.21 in [15]; 0.0169 in [17]. Besides, the composite z-score in assay [18] is -0.0224; in assay [19], -0.527; in assay [20], -0.187. In addition, the z-score was -1.04 (inactive) in [8]; -1.17 (inactive) in assay [12]; -0.147 (inactive) in assay [13]; -3 (inactive) in assay [14]; -0.861 (inactive) in assay [16].
Take `COc1c(C)cc(-c2cc3c(c(-c4ccccc4)n2)[Si](C(C)C)(C(C)C)OC3)cc1C`: the composite z-score in assay [1] was -0.0563; in assay [2] it was -0.0385; in assay [3], -0.241; in assay [4] it was -0.304; in assay [5] it was -0.181; in assay [6], -0.112. Moreover, the composite z-score in assay [7] is -1.15; in assay [9], -0.205; in assay [10], -0.0672; in assay [11] it was -0.267; in [15], -0.495; in assay [17], 0.0008. In addition, the values for the composite z-score in assay [18], in assay [19] and in assay [20] were -0.24, -0.263 and -0.0262, respectively. For the same compound, the z-score in assay [8] is -0.577 (inactive); in assay [12], 0.105 (inactive); in [13], -0.747 (inactive); in [14], -0.275 (inactive); in assay [16], 0.346 (inactive).
